# Results published in ChEMBL document CHEMBL4513216, “Probing the Open Global Health Chemical Diversity Library for Multistage-Active Starting Points for Next-Generation Antimalarials” (ACS Infect Dis, 2020).
# Hit rate of the full screen: of about 68,000 compounds, about 2,700 (4%) showed an effect of 50% or more. For the sample, strong results were picked, then their nearest neighbours and some compounds at random.
# Tested on: Plasmodium berghei
# Assay: Screen against P. berghei liver stage (PbLuc), transformed with Luciferase, at 2uM
# Format: functional, HepG2
# Conditions: tested at 2 uM
row,Compound,INHIBITION
1,COCC1CN(C(=O)c2ccoc2)Cc2cnn(CC3CCOCC3)c21 (stereo not given),-14.61%
2,N#CCSCCCN1CCC(C(=O)N2CCCCCC2)CC1,-28.22%
3,O=C(NCc1ccncc1)C1CN(c2nc3ccccc3s2)CCN1 (stereo not given),11.67%
4,CN1CCN(C(=O)c2cn(Cc3ccccc3)c3ncccc23)CC1,46.61%
5,Cc1n[nH]c(C2CN(C(=O)CCc3cscn3)CCO2)n1 (stereo not given),-4.43%
6,CN(Cc1c(F)cccc1Cl)C(=O)c1cnn(CCN2CCOCC2)c1,-9.03%
7,Cc1cnn(CC2CCCN2C(=O)c2ccc3[nH]c(=O)[nH]c3c2)c1 (stereo not given),-73.25%
8,CNC(=O)CN1CCC(c2nn(C)c(=O)n2-c2ccccc2)CC1,16.93%
9,N#Cc1cccc(NC(=O)N(CC(F)F)C2CC2)c1,-73.45%
10,Fc1cccc(Cl)c1Cn1ncnc1CSCCN1CCCC1,2.76%
11,NC(=O)CN(CC(=O)NCCc1c(F)cccc1F)C1CCCC1,14.21%
12,CCCC(=O)N1CCC2(CC1)OCCO2,38.51%
13,COc1cc(F)c(-n2cnc(CCNC(C)=O)c2)cc1F,60.13%
14,CC(CO)NC(=O)Nc1ccc(CC#N)cc1 (stereo not given),20.32%
15,CN(Cc1ccccc1CN1CCCC1)C(=O)c1c(O)cccc1O,54.29%
16,COc1ccc2nnc(CCC(=O)Nc3nc4c(s3)CCCC4)n2n1,21.57%
17,O=C(Cc1c[nH]c2ccccc12)N1CCN(C(=O)c2ccoc2)CC1,54.49%
18,Cc1ncsc1CN(Cc1ccccc1)Cc1ccncc1,61.06%
19,CNC(=O)c1cc2c(nc1N(C)C)CCN(c1ncc(C)cn1)CC2,-37.2%
20,O=C(NCc1ccccn1)C1CN(c2nc3ccccc3s2)CCN1 (stereo not given),56.21%
21,CS(=O)(=O)NCC1CCCN(C(=O)Nc2ccccc2F)C1 (stereo not given),-5.61%
22,CCc1nnc2n1CCN(CC(=O)Nc1cc(C)on1)C2,13.91%
23,CN1CCC2(CC1)CN(C(=O)c1cccc3cccnc13)CCN2C,9.11%
24,CCc1nnc(SCc2nonc2C)n1C1CC1,-11.87%
25,COc1cccc(CN2CCc3nc(C(=O)NCC(C)C)sc3CC2)c1,-4.19%
26,COC(=O)c1ccn(COc2ccccc2Cl)n1,8.41%
27,CC(C)C(=O)N1CCN(Cc2ccccn2)CC2(CC(=O)N(C)C2)C1 (stereo not given),31.5%

row,Compound,INHIBITION
1,CSCCCN1CCCC1c1noc(C)n1 (stereo not given),-8.84%
2,CCCSc1ncc(-c2nccn2CCO)cn1,52.98%
3,Cc1ccc(C(=O)NCCC2CCN(C)CC2)cc1N(C)S(C)(=O)=O,36.05%
4,CCn1cnnc1CNC(=O)N(C)Cc1ccc(F)c(F)c1,-2.9%
5,O=C(c1cn2ccsc2n1)N1CCN(CC2CC2)[C@@H]2CS(=O)(=O)C[C@@H]21,-18.12%
6,OC1(CNC2CCN(c3ccccn3)CC2)CCc2ccccc21 (stereo not given),29.13%
7,CC(CCc1ccccc1)NC(=O)Nc1cnn(CC(N)=O)c1 (stereo not given),41.72%
8,CCS(=O)(=O)Nc1cnn(Cc2cccc(Cl)c2)c1,20.19%
9,Cn1ccnc1CN1CCN(c2ccc(C#N)cc2F)CC1,-5.15%
10,CCC[C@H]1CN(S(=O)(=O)c2ccc(-c3c(C)noc3C)s2)C[C@@H]1N,29.53%
11,CS(=O)(=O)N1C[C@H]2CN(CC3CC3)C(=O)[C@H]2C1,-30.69%
12,O=C1C[C@@H]2CCN(Cc3ccccc3)C[C@@H]2CCN1c1ccccc1,44.84%
13,CC(C)c1nc(C2CCCN2Cc2ccccc2C#N)no1 (stereo not given),-17.71%
14,O=C1COC2(COCCN(c3cnccn3)C2)CN1c1cccc(F)c1 (stereo not given),50.81%
15,CCN(CC)C(=O)C1CCC(=O)N(CCc2cccc(F)c2)C1 (stereo not given),17.48%
16,Cc1ccc(-n2ccnc2)c(C(=O)NCCOCC(F)(F)F)c1,16.98%
17,Cn1ncc2c1CN(Cc1ccccc1F)CC2COCC1CC1 (stereo not given),21.42%
18,Cc1ocnc1C(=O)N1CCCC1c1ccc(C(=O)N2CCSCC2)s1 (stereo not given),9.31%
19,CN(C)CC(=O)N1CCOCC2(C1)CN(c1ccccc1)C(=O)CO2 (stereo not given),17.78%
20,CCN1CC2(CCC1=O)CCN(Cc1cccc(OC(F)F)c1)CC2,-1.38%
21,CC(C)C(C(=O)N1CCC(Nc2cccnn2)CC1)n1cncn1 (stereo not given),-12.48%
22,CN1CCN(c2ncc3c(c2C(=O)O)CCN(C2CCOC2)C3)CC1 (stereo not given),21.28%
23,Cc1cc(C(F)(F)F)c2c(=O)n(Cc3cc(C)on3)n(C)c2n1,1.36%
24,CCc1cccc(NS(=O)(=O)c2cc(C)c(C(=O)O)s2)c1,58.69%
25,Cc1cc(C)nc(N2CCC(c3ccnc(N(C)C)n3)CC2)n1,-42.91%
26,CCc1nc(-c2ccc(NC(=O)N3CCOCC3)cc2)no1,-52.23%
27,Cc1ncsc1C(=O)N(C)Cc1ccncc1,-25.22%

row,Compound,INHIBITION
1,Nc1ncc(C(=O)N2CCCC(N)CC2)c(-c2ccccc2)n1 (stereo not given),50.91%
2,Cc1nc(C2CCCN(C(=O)c3ccc(OCC4CC4)nc3)C2)no1 (stereo not given),28.65%
3,O=C1CC(NS(=O)(=O)N2CCOCC2)CN1CCc1ccccc1 (stereo not given),43.44%
4,CCC(C(=O)NC1CCCCC1)n1cccc(OC)c1=O (stereo not given),-6.88%
5,c1ccc(CCN2CCN(c3ccc4nncn4n3)CC2)nc1,-59.79%
6,CN1CCCN(C(=O)c2cc(CN(C)CCc3ccccc3)on2)CC1,5.28%
7,CCn1cnnc1CNC(=O)N(C)Cc1ccc2c(c1)OCCO2,-16.42%
8,CS(=O)(=O)NC1CC(=O)N(c2ccccc2Cl)C1 (stereo not given),34.28%
9,O=C(NCc1nccs1)N1CCOC(c2ccccc2Cl)C1 (stereo not given),-71.45%
10,Cc1ccc(C)c(OCC(=O)NC2CCN(c3ccccn3)CC2)c1,63.89%
11,COCCCNC(=O)CN(C)C(=O)c1ccc(-n2cccc2)cc1O,-44.96%
12,O=C(C1CCOCC1)N1CCC2(CC1)CN(c1ccsc1)C(=O)CO2,-17.15%
13,CCCn1cc(C(=O)NC2CCN(CC(=O)NC3CC3)CC2)c(C)n1,16.35%
14,OCC1(O)CCN(c2ccnc3c(C(F)(F)F)cccc23)CC1,-100.41%
15,CC(C)NCC1(COc2ccccc2)C[C@@H](O)[C@@H](O)C1 (stereo not given in full),71.58%
16,O=C(NCc1cncc2c1CCN(CC1CCOC1)C2)c1ccco1 (stereo not given),7.33%
17,CS(=O)(=O)c1ccc(Cl)c(NC(=O)NCCC2=CCCCC2)c1,36.66%
18,CCN1CC(C(=O)NCc2ccnc(-n3cccn3)c2)CC1=O (stereo not given),2.46%
19,CS(=O)(=O)N1CCC2(CCN(C(=O)c3cccs3)CC2)CC1,11.79%
20,CN(C)c1ccc(CCNC(=O)NCc2ccc(N(C)C)nc2)cc1,-18.67%
21,CC(C)c1nc(C2CCCN2c2cnc3cc(F)c(F)cc3n2)no1 (stereo not given),55.43%
22,COc1ccc(CNCCn2c(C)nc3ccccc32)cc1O,-92.51%
23,Cc1nnc(N2CCOC(C)(C(=O)N(C)C)C2)c2ccccc12 (stereo not given),29.68%
24,O=C(C1CC1)N1CCCC1c1nnc2n1CCCCC2 (stereo not given),58.29%
25,CNC(=O)CS(=O)(=O)NC1CCC(C)CC1 (stereo not given),7.46%
26,CCc1nc(C2CCCN2C(=O)CCc2c(C)noc2Cl)no1 (stereo not given),51.94%
27,Cc1nn(C)c(N(C)C)c1CNC(C)COc1ccc(F)cc1F (stereo not given),25.03%

row,Compound,INHIBITION
1,CC(C)c1nc(C2CCCN2Cc2ccncc2Cl)no1 (stereo not given),60.09%
2,O=C(Nc1cccc(OC(F)F)c1)C1CN(S(=O)(=O)C2CC2)C1,21%
3,Cc1nc(C2CCCN2CCCS(=O)(=O)N(C)C)no1 (stereo not given),9.36%
4,CCn1ccnc1CN1CCN(CCOc2ccc(C#N)cc2)CC1,-12.75%
5,O=C(c1cccc(S(=O)(=O)NCCc2nccs2)c1)N1CCOCC1,3.58%
6,CC(C)SCC(=O)NCc1cc2n(n1)CCCN(C1CCCCC1)C2,50.02%
7,O=C(c1ccc(F)cc1)N1C[C@@H]2COC[C@]2(COc2cccnc2)C1,-55.8%
8,CCOc1cc(C(=O)N2CCCC(c3noc(C)n3)C2)ccn1 (stereo not given),-29.94%
9,Cn1cc(CN2CCCC(CCc3ccc(F)cc3)C2)cn1 (stereo not given),2.3%
10,CC(CNC(=O)NCc1ccsc1)CC1(C)OCCO1 (stereo not given),-35.5%
11,CN(CCc1ccccc1)Cc1cc(C(=O)N2CCN(C)C(=O)C2)no1,-64.43%
12,CS(=O)(=O)Cc1noc(CN2CCc3c(Cl)cccc3C2)n1,-6.67%
13,CCCOC(=O)C(C)Sc1nnnn1C1CCOCC1 (stereo not given),71.4%
14,COCCNC(=O)NCCCOC1CCCc2ccccc21 (stereo not given),58.9%
15,CCCc1n[nH]c(C2CN(C(=O)Cn3ccccc3=O)CCO2)n1 (stereo not given),-53.98%
16,O=C1CC(NS(=O)(=O)N2CCOCC2)CN1Cc1ccc(F)cc1 (stereo not given),57.75%
17,CN1CCN(C2COC3(CCN(c4ccc(C#N)cc4)CC3)C2)CC1 (stereo not given),54.5%
18,CN(CCc1ccccc1)Cc1cc(C(=O)N2CCSCC2)no1,72.05%
19,CN(C)C1CC2(CCN(C(=O)c3csnn3)CC2)c2ccccc21 (stereo not given),24.51%
20,Cc1noc(CN(C)CC(c2cccs2)N2CCOCC2)n1 (stereo not given),28.88%
21,COc1cc(CNC(=O)Nc2nnc(C(C)C)s2)ccc1O,-33.43%
22,O[C@]12CCNC[C@H]1CN(c1ccnc3ccccc13)CC2,16.35%
23,c1cc2c(cc1CN1CCC(Cc3noc(C4CC4)n3)CC1)OCCO2,1.52%
24,CN(C)[C@@H]1CN(C(=O)Cc2ccsc2)[C@@H]2CCCO[C@H]12,16.63%
